Compound activity: PubChem, several laboratories
GluA2 TARP mod – modulators of GluA2-stargazin AMPA receptor complexes, primary screen, cell-based, membrane potential dye | hit rate 3.5% among 40,000 | calls only at 30 µM | HEK293 GluA2+stargazin, membrane potential dye (FDSS), glutamate EC50; hits were called plate by plate, in both directions | Voltage-dependent calcium channel gamma-2 subunit (Mus musculus) + Glutamate receptor 2 …;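 active = any of four per-well response measures lying three or more SD from its plate-wide compound average, in either direction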
GIRK2 activator – activators of NPY4-receptor-primed GIRK2 channels, summary, cell-based, HEK293, thallium flux; G protein-activated inward rectifier potassium channel 2 (Homo sapiens), P48051; HEK293 GIRK2/NPY4 cells, thallium flux fluorescence; activation (% efficacy), % for hits at 37.5 µM; 34,000 tested, under 10 active; AID 1259324, 2017;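 active = primary screen hit, no activity in plain HEK293 cells, and in GIRK2-only cells above 5% efficacy rising with concentration; inactive = the rest, including fluorescent compounds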;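 also: efficacy is normalized control-subtracted fluorescence 15 s after thallium addition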
Of the large screens only hits and unclear results are named; the others gave an inactive call; ! = a repeat was not active. The entries come from a sample that favours hits as a whole.

CS(=O)(=O)c1ccc2nc(NC(=O)c3ccc(=O)n(Cc4c(F)cccc4Cl)c3)sc2c1	none
O=C(c1ccc([N+](=O)[O-])cc1)N(Cc1ccncc1)c1nc2ccc(F)cc2s1	GluA2 TARP mod active
Cc1cc(N2CCOCC2)nc(N2CCN(C(=O)Cc3cccs3)CC2)n1	GluA2 TARP mod active
O=C(Nc1cccc(C(F)(F)F)c1)c1ccc(S(=O)(=O)NCc2cccs2)o1	GluA2 TARP mod active
Cc1cccc(CC(=O)Nc2ccc3c(c2)CC(=O)N3C)c1	none (no result: GIRK2 activator)
COc1cn(-c2ccc(F)cc2)nc1C(=O)Nc1cc(OC)c(OC)c(OC)c1	none
COc1ccc(-c2noc(-c3c(C)cc(C)n(CC(=O)Nc4ccc(OC)c(Cl)c4)c3=O)n2)cc1	GluA2 TARP mod active
O=C(/C=C/c1ccco1)NCC1CCN(Cc2ccsc2)CC1	none (no result: GluA2 TARP mod)
O=C(N(c1ccc(Oc2ccccc2)cc1)C1C=CS(=O)(=O)C1)C(F)(F)F (centres undefined)	none
COC(=O)c1ccc(C(=O)Nc2sc3c(c2-c2nc4ccccc4s2)CCN(C(C)C)C3)cc1	none (no result: GIRK2 activator)
CN1C(=O)Cc2cc(NC(=O)c3ccno3)ccc21	GluA2 TARP mod active
CC(=O)CC1(O)C(=O)N(CCOc2ccc(C(C)(C)C)cc2)c2ccccc21 (centres undefined)	GluA2 TARP mod active!
COc1cc(/C=C/C(=O)c2cc(Cl)ccc2O)cc(OC)c1OC	none (no result: GIRK2 activator)
Cc1ccccc1-c1ccc(N2CCC(C(=O)NCc3cccnc3)CC2)nn1	none
Cn1c(C(F)(F)F)nn(CCNC(=O)C2(c3ccc(Cl)cc3)CCCC2)c1=O	none
COc1ccc(S(=O)(=O)N2CCN=C2SCc2ccccc2C)cc1	none (no result: GIRK2 activator)
COc1ccc(NC(=O)Cn2c(=O)n(C(C)C)c(=O)c3nscc32)cc1Cl	none
O=C(NCCn1ncc2c(N3CCCC3)ncnc21)c1ccc(=O)oc1	GluA2 TARP mod active (no result: GIRK2 activator)
Cc1ccc(C(CNC(=O)C(=O)NC2CC2)N(C)C)cc1 (centres undefined)	GluA2 TARP mod active
COC(=O)Cc1c(C)c2ccc(OCC(=O)c3ccc(Br)cc3)c(C)c2oc1=O	none (no result: GIRK2 activator)
COc1cccc(C(=O)Nc2ccc3c(c2)N(C(=O)c2ccco2)CC3)c1OC	none
CN(C)S(=O)(=O)c1ccc(C(=O)Nc2ccc(OC(F)(F)F)cc2)o1	GluA2 TARP mod active
Cc1ccc(N2CCn3c2nc2c3c(=O)n(CC(=O)C(C)(C)C)c(=O)n2C)cc1Cl	none (no result: GIRK2 activator)
O=C(c1cccc([N+](=O)[O-])c1)N(CCN1CCOCC1)c1nc2ccc(F)cc2s1	none (no result: GIRK2 activator)
COCCNC(=O)C(=O)NCC1(c2cccs2)CC1	none
Clc1ccc(-c2nnn3c2nc(N2CCOCC2)c2ccccc23)cc1	none
COc1ccc(Cl)cc1C(=O)NCC1CCN(Cc2ccccc2SC)CC1	none
COc1ccc(Cl)cc1NC(=O)NCC(O)Cc1ccccc1 (centres undefined)	GluA2 TARP mod active
Cc1nnc(SCCn2c(N3CCOCC3)nc3c2c(=O)n(C)c(=O)n3C)s1	GluA2 TARP mod active (no result: GIRK2 activator)
COC(=O)c1scc(-c2ccccc2)c1S(=O)(=O)N1CCN(Cc2ccccc2)CC1	GluA2 TARP mod active (no result: GIRK2 activator)
Cc1ccc(-n2ccnc2N2CCN(C(=O)CCc3ccccc3)CC2)cc1	none
CCn1nnc2c(NCCC(c3ccccc3)c3ccccc3)ncnc21	none
COc1ccc(C)c2sc(N(CCN3CCOCC3)C(=O)c3ccc(Br)s3)nc12	GluA2 TARP mod active (no result: GIRK2 activator)
COCC(C)(O)CNC(=O)c1c(F)cccc1F (centres undefined)	GluA2 TARP mod active
O=C(NCC1(O)CCc2ccccc21)NC1CCCCC1 (centres undefined)	none
O=C(NNC(=O)c1cc2ccccc2oc1=O)c1ccc(=O)n(Cc2ccccc2)c1	GluA2 TARP mod active
COc1ccc(-n2c(C)nc3ccc(NC(=O)c4ccc(F)c(F)c4)cc3c2=O)cc1	GluA2 TARP mod active (no result: GIRK2 activator)
COc1ccc(Nc2cc(C)nc(-n3cc([N+](=O)[O-])cn3)n2)cc1OC	none
N#C/C(=C\c1cccs1)c1nc2ccccc2s1	GluA2 TARP mod active (no result: GIRK2 activator)
COC(=O)c1ccc(C(=O)OC)c(NC(=O)CCN2C(=O)c3ccccc3S2(=O)=O)c1	none
CCCNC(=O)Cn1nc2c(c1NC(=O)CCc1ccc(OC)cc1)CSC2	GluA2 TARP mod active
Cc1sc(NC(=O)Cc2ccccc2)c(-c2nc3ccccc3s2)c1C	none
O=C(Nc1ccc2sccc2c1)c1ccno1	GluA2 TARP mod active
COc1ccccc1N1CCN(S(=O)(=O)c2ccc(F)c(C(=O)Nc3ccc(Cl)cc3)c2)CC1	GluA2 TARP mod active (no result: GIRK2 activator)
CCOc1ccc(/C=C2\SC(=S)N(c3ccc(NC(C)=O)cc3)C2=O)cc1OC	none (no result: GIRK2 activator)
CCN(CC)c1ccc(C2C(C(=O)Nc3cccc(C(F)(F)F)c3)=C(C)NC3=C2C(=O)CCC3)cc1 (centres undefined)	none (no result: GIRK2 activator)
O=C(Nc1ccccc1)Nc1ccc2c(c1)N(C(=O)c1ccccc1)CCC2	none (no result: GluA2 TARP mod)
Cc1ccc(C(=O)Nc2ccccn2)cc1S(=O)(=O)N1CCCC1	none
Cc1cnc2c(c1SCCN1CCCCC1)c(=O)n(C)c(=O)n2C	GluA2 TARP mod active
COc1cc(/C=C/C(=O)Nc2nnc(-c3ccn(C)n3)o2)cc(OC)c1OC	GluA2 TARP mod active
COc1cc(NC(=O)C(C)(C)C)ccc1N1CCCCC1=O	none (no result: GIRK2 activator)
Cn1c(=O)c2c(ncn2Cc2ccccc2)n(C)c1=O	none (no result: GIRK2 activator)
COc1ccccc1C(=O)Nc1nnc(-c2ccc(Br)s2)o1	none (no result: GluA2 TARP mod)
COc1ccccc1-c1coc2c3c(ccc2c1=O)OCN(C1CCN(Cc2ccccc2)CC1)C3	none
CC1CS(=O)(=O)N(c2cccc(C(=O)NCc3ccccc3F)c2)C1=O (centres undefined)	none
O=C(NCC1(O)CCc2ccccc21)Nc1cccc(C(F)(F)F)c1 (centres undefined)	GluA2 TARP mod active
O=C(c1cccs1)N1CCC(c2nnc(-c3ccc(F)cc3)o2)CC1	none
Cc1ccnc(OCC(=O)N2CCN(c3cc(N4CCCC4)nc(C)n3)CC2)n1	none (no result: GluA2 TARP mod)
CC(C)C(=O)Nc1ccc(SCC(=O)Nc2ccc3c(c2)OCCO3)nn1	none
COc1nn(C)cc1C(=O)NCC(=O)NCC(F)(F)F	none
CCc1c(C)nc(SCC(=O)Nc2cc(C(F)(F)F)ccc2Cl)[nH]c1=O	GluA2 TARP mod active (no result: GIRK2 activator)
O=C(NCCC(O)c1cccs1)c1cc(=O)c2ccccc2o1 (centres undefined)	none
COc1ccc(SCC(=O)Nc2nc(-c3ccc(OC)c(OC)c3)cs2)cc1	none (no result: GIRK2 activator)
CCCOc1ccc(S(=O)(=O)n2nnc3ccccc32)cc1	none (no result: GluA2 TARP mod)
COC(=O)C1=C(CS(=O)(=O)c2ccc(OC)c(OC)c2)NC(=O)NC1c1ccc(O)cc1 (centres undefined)	none (no result: GIRK2 activator)
CNC(=O)c1cccc(-c2noc(C3CN(CC(=O)Nc4ccc(F)cc4F)C3)n2)c1	none (no result: GluA2 TARP mod)
CS(=O)(=O)c1ccc(C(=O)Nc2nnc(-c3cccnc3)o2)cc1	GluA2 TARP mod active
CCOc1ccccc1NC(=O)C(=O)NCC1COC2(CCCC2)O1 (centres undefined)	none
CCCc1cc(NCC2CCCO2)n2c(nc3ccccc32)c1C#N (centres undefined)	GluA2 TARP mod active
O=C(Nc1ccc(O)c(-c2nc3ccccc3s2)c1)c1ccno1	none
CNC(=O)c1nsc(C(=O)NCc2cccc(C(F)(F)F)c2)c1N	none
COc1cc(OC)cc(C(=O)N2CCN(c3ccc(-c4ccncc4)nn3)CC2)c1	GluA2 TARP mod active
CCCCOC(=O)c1ccc(NC2C=CS(=O)(=O)C2)cc1 (centres undefined)	none
